Measured values: article PMC9911399, “Two distinct binding modes provide the RNA-binding protein RbFox with extraordinary sequence specificity”
Substitutions are numbered along the chain they refer to; changes in the protein carry UniProt numbers. Whole data set: some 16,000 sequences, median “ka relative to ugcaugu” near 0.0091, cut for the highest 2% near 0.032. What follows is part of a selection rich in the highest values, with near analogues and random picks from the rest.

T1: RBFOX1 RRM (Homo sapiens, UniProt Q9NWB1 109-208)
T1 sequence: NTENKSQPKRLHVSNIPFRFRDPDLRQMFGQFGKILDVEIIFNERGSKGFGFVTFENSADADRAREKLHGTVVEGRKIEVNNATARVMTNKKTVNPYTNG

B1: GGGUACA (DNA:RNA)
RNA: GGGAGACCGGAAUUCAGAUUGUCCGGGUACAUUAAAUCCCGUCGUAGCCACCA
DNA 1: CAATCTGAATTCCGGTCTCCC
DNA 2: TGGTGGCTACGACGGGATT
B2: GUUCUUU (DNA:RNA)
RNA: B1 RNA with G26U, G27U, U28C, A29U, C30U, A31U
DNA 1: CAATCTGAATTCCGGTCTCCC
DNA 2: TGGTGGCTACGACGGGATT
B3: UCUUAUA (DNA:RNA)
RNA: B1 RNA with G25U, G26C, G27U, C30U
DNA 1: CAATCTGAATTCCGGTCTCCC
DNA 2: TGGTGGCTACGACGGGATT
B4: UAGUUAU (DNA:RNA)
RNA: B1 RNA with G25U, G26A, A29U, C30A, A31U
DNA 1: CAATCTGAATTCCGGTCTCCC
DNA 2: TGGTGGCTACGACGGGATT
B5: CCUCUCC (DNA:RNA)
RNA: B1 RNA with G25C, G26C, G27U, U28C, A29U, A31C
DNA 1: CAATCTGAATTCCGGTCTCCC
DNA 2: TGGTGGCTACGACGGGATT
B6: AUAACCC (DNA:RNA)
RNA: B1 RNA with G25A, G26U, G27A, U28A, A29C, A31C
DNA 1: CAATCTGAATTCCGGTCTCCC
DNA 2: TGGTGGCTACGACGGGATT
B7: GGCGCUG (DNA:RNA)
RNA: B1 RNA with G27C, U28G, A29C, C30U, A31G
DNA 1: CAATCTGAATTCCGGTCTCCC
DNA 2: TGGTGGCTACGACGGGATT
B8: GGUGUCA (DNA:RNA)
RNA: B1 RNA with G27U, U28G, A29U
DNA 1: CAATCTGAATTCCGGTCTCCC
DNA 2: TGGTGGCTACGACGGGATT
B9: AAACCAG (DNA:RNA)
RNA: GGGAGACCGGAAUUCAGAUUGUCCAAACCAGUUAAAUCCCGUCGUAGCCACCA
DNA 1: CAATCTGAATTCCGGTCTCCC
DNA 2: TGGTGGCTACGACGGGATT
B10: AACUAGA (DNA:RNA)
RNA: B1 RNA with G25A, G26A, G27C, C30G
DNA 1: CAATCTGAATTCCGGTCTCCC
DNA 2: TGGTGGCTACGACGGGATT
B11: AUUUUUU (DNA:RNA)
RNA: B9 RNA with A26U, A27U, C28U, C29U, A30U, G31U
DNA 1: CAATCTGAATTCCGGTCTCCC
DNA 2: TGGTGGCTACGACGGGATT
B12: CGGAGUG (DNA:RNA)
RNA: B1 RNA with G25C, U28A, A29G, C30U, A31G
DNA 1: CAATCTGAATTCCGGTCTCCC
DNA 2: TGGTGGCTACGACGGGATT
B13: GGAAUUC (DNA:RNA)
RNA: B1 RNA with G27A, U28A, A29U, C30U, A31C
DNA 1: CAATCTGAATTCCGGTCTCCC
DNA 2: TGGTGGCTACGACGGGATT
B14: GGAGUGU (DNA:RNA)
RNA: B1 RNA with G27A, U28G, A29U, C30G, A31U
DNA 1: CAATCTGAATTCCGGTCTCCC
DNA 2: TGGTGGCTACGACGGGATT
B15: GGGAGUG (DNA:RNA)
RNA: B1 RNA with U28A, A29G, C30U, A31G
DNA 1: CAATCTGAATTCCGGTCTCCC
DNA 2: TGGTGGCTACGACGGGATT
B16: CGGAUUC (DNA:RNA)
RNA: B1 RNA with G25C, U28A, A29U, C30U, A31C
DNA 1: CAATCTGAATTCCGGTCTCCC
DNA 2: TGGTGGCTACGACGGGATT
B17: GGGAUUC (DNA:RNA)
RNA: B1 RNA with U28A, A29U, C30U, A31C
DNA 1: CAATCTGAATTCCGGTCTCCC
DNA 2: TGGTGGCTACGACGGGATT
B18: AGUAUUG (DNA:RNA)
RNA: B9 RNA with A26G, A27U, C28A, C29U, A30U
DNA 1: CAATCTGAATTCCGGTCTCCC
DNA 2: TGGTGGCTACGACGGGATT
B19: GCGUCGG (DNA:RNA)
RNA: B1 RNA with G26C, A29C, C30G, A31G
DNA 1: CAATCTGAATTCCGGTCTCCC
DNA 2: TGGTGGCTACGACGGGATT
B20: CGGCUAU (DNA:RNA)
RNA: B9 RNA with A25C, A26G, A27G, C29U, G31U
DNA 1: CAATCTGAATTCCGGTCTCCC
DNA 2: TGGTGGCTACGACGGGATT
B21: AAACACU (DNA:RNA)
RNA: B9 RNA with C29A, A30C, G31U
DNA 1: CAATCTGAATTCCGGTCTCCC
DNA 2: TGGTGGCTACGACGGGATT
B22: GCGCAGU (DNA:RNA)
RNA: B1 RNA with G26C, U28C, C30G, A31U
DNA 1: CAATCTGAATTCCGGTCTCCC
DNA 2: TGGTGGCTACGACGGGATT
B23: GUUGUGG (DNA:RNA)
RNA: B9 RNA with A25G, A26U, A27U, C28G, C29U, A30G
DNA 1: CAATCTGAATTCCGGTCTCCC
DNA 2: TGGTGGCTACGACGGGATT
B24: UGGACCG (DNA:RNA)
RNA: B1 RNA with G25U, U28A, A29C, A31G
DNA 1: CAATCTGAATTCCGGTCTCCC
DNA 2: TGGTGGCTACGACGGGATT
B25: GGGAACG (DNA:RNA)
RNA: B1 RNA with U28A, A31G
DNA 1: CAATCTGAATTCCGGTCTCCC
DNA 2: TGGTGGCTACGACGGGATT
B26: GGAACGU (DNA:RNA)
RNA: B9 RNA with A25G, A26G, C28A, A30G, G31U
DNA 1: CAATCTGAATTCCGGTCTCCC
DNA 2: TGGTGGCTACGACGGGATT
B27: UGGAACG (DNA:RNA)
RNA: B1 RNA with G25U, U28A, A31G
DNA 1: CAATCTGAATTCCGGTCTCCC
DNA 2: TGGTGGCTACGACGGGATT
B28: CCGAACG (DNA:RNA)
RNA: B1 RNA with G25C, G26C, U28A, A31G
DNA 1: CAATCTGAATTCCGGTCTCCC
DNA 2: TGGTGGCTACGACGGGATT
B29: GUUAACG (DNA:RNA)
RNA: B1 RNA with G26U, G27U, U28A, A31G
DNA 1: CAATCTGAATTCCGGTCTCCC
DNA 2: TGGTGGCTACGACGGGATT
B30: GAGAACG (DNA:RNA)
RNA: B1 RNA with G26A, U28A, A31G
DNA 1: CAATCTGAATTCCGGTCTCCC
DNA 2: TGGTGGCTACGACGGGATT
B31: CGGAACG (DNA:RNA)
RNA: B1 RNA with G25C, U28A, A31G
DNA 1: CAATCTGAATTCCGGTCTCCC
DNA 2: TGGTGGCTACGACGGGATT
B32: GUGAACG (DNA:RNA)
RNA: B1 RNA with G26U, U28A, A31G
DNA 1: CAATCTGAATTCCGGTCTCCC
DNA 2: TGGTGGCTACGACGGGATT

Target: T1, RBFOX1 RRM
Assay: EMSA; HiTS-Eq, 1 nM pool, 10 min; buffer printed only for the single-RNA assays: 10 mM Tris pH 7.5, 150 mM NaCl, 3.4 mM EDTA, 0.001% NP-40, 30 C
Conditions: tags: His6 N-terminal (pET28a); label: 5' 32P
In short: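 A pool of RNA with 7 randomized nucleotides, 5′-radiolabelled and with DNA-annealed flanks, was equilibrated at 1 nM for 10 min in 50 µL with purified RbFox RRM, wild type or mutant, across increasing protein concentrations. Free RNA was separated by 8% native PAGE, excised, reverse-transcribed, barcoded by PCR and sequenced. Relative association constants were obtained from read-count changes of each RNA species versus the control reaction and normalised to the cognate motif.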

Binder	binding signal
B1	0.0112 KA relative to UGCAUGU
B2	0.0158 KA relative to UGCAUGU
B3	0.00158 KA relative to UGCAUGU
B4	0.00794 KA relative to UGCAUGU
B5	0.00489 KA relative to UGCAUGU
B6	0.00143 KA relative to UGCAUGU
B7	0.0174 KA relative to UGCAUGU
B8	0.00539 KA relative to UGCAUGU
B9	0.000872 KA relative to UGCAUGU
B10	0.00203 KA relative to UGCAUGU
B11	0.007 KA relative to UGCAUGU
B12	0.0283 KA relative to UGCAUGU
B13	0.018 KA relative to UGCAUGU
B14	0.0229 KA relative to UGCAUGU
B15	0.0333 KA relative to UGCAUGU
B16	0.0273 KA relative to UGCAUGU

Binder	binding signal
B17	0.044 KA relative to UGCAUGU
B18	0.0121 KA relative to UGCAUGU
B19	0.0208 KA relative to UGCAUGU
B20	0.0107 KA relative to UGCAUGU
B21	0.00096 KA relative to UGCAUGU
B22	0.0136 KA relative to UGCAUGU
B23	0.0184 KA relative to UGCAUGU
B24	0.0269 KA relative to UGCAUGU
B25	0.0367 KA relative to UGCAUGU
B26	0.0248 KA relative to UGCAUGU
B27	0.0367 KA relative to UGCAUGU
B28	0.0118 KA relative to UGCAUGU
B29	0.0101 KA relative to UGCAUGU
B30	0.0165 KA relative to UGCAUGU
B31	0.0344 KA relative to UGCAUGU
B32	0.0163 KA relative to UGCAUGU
